Results filed as inconclusive are left out. Entries that show only a call come without a potency. Active and inactive are the calls of the source. Calls follow the shape of the dose curve; as a rule, active = well fitted curve in the direction sought with a large enough effect; inconclusive = small, poorly fitted or top-dose-only effect, or another doubt; inactive = no such curve, though single readings can be large; an effect the other way counts as inactive or inconclusive.
Legend:
[1] = tested on: Zika virus NS2B-NS3 protease (linked construct); experiment: Primary screen NINDS Rhodamine qHTS for Zika virus inhibitors (AID 1347160); also: nearly all actives have a fitted effect of over 55% in size; also: potency is read from the fitted curve at half-maximal effect
Method in brief: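 Single-chain NS2B-NS3 protease, 25 nM, pH 8.0; compounds preincubated 15 min. Activity: Rhodamine110 release from 1.5 microM substrate over 15 min, room temperature, data fitted to 4-parameter Hill.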

[2] = HPAF-II Cancer Cell Toxicity qHTS against the NCATS CANVASS Library (AID 1347346); also: nearly all actives have a fitted effect of over 55% in size; also: potency is read from the fitted curve at half-maximal effect
Method in brief: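 First, HPAF-II cells are plated (1000 cells/well) and held 4 h at 37 degrees C. Next, compounds are pin-transferred as an 11-point series. After 72 h, CellTiter-Glo is added and luminescence measured.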

[3] = COV-362 Cancer Cell Toxicity qHTS against the NCATS CANVASS Library (AID 1347352); also: potency is read from the fitted curve at half-maximal effect
Method in brief: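 First, 1000 cells go into each well and rest for 4 hours. Next, an 11-point dilution range is pinned in. Plates then incubate 72 hours before CellTiter-Glo addition and luminescence reading.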

[4] = HPAF-II 24hr Apoptosis Induction qHTS against the NCATS CANVASS Library (AID 1347356)
Method in brief: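 Cells seeded at 500 per well, then compounds pin-transferred in an 11-point concentration series. After 24 hours at 37 degrees C, Caspase-Glo 3/7 was added and luminescence measured following 15 min at room temperature.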

[5] = HEK293 18hr Apoptosis Induction qHTS against the NCATS CANVASS Library (AID 1347357); also: potency is read from the fitted curve at half-maximal effect
Method in brief: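 HEK293 cells (500/well, DMEM + 10% FBS) treated with an 11-point series for 18 h at 37 degrees C. Caspase-3/7 activity read by Caspase-Glo luminescence after 15 min at room temperature.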

[6] = HEK293 24hr Apoptosis Induction qHTS against the NCATS CANVASS Library (AID 1347359)
Method in brief: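 HEK293 cells, 500 per well, exposed to an 11-point compound series for 24 hours at 37 degrees C. Caspase 3/7 activity read by Caspase-Glo luminescence (DEVD substrate) after 15 min at room temperature.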

[7] = HEK293 12hr Apoptosis Induction qHTS against the NCATS CANVASS Library (AID 1347361); also: potency is read from the fitted curve at half-maximal effect
Method in brief: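 HEK293 cells (500/well) were exposed to an 11-point qHTS concentration series for 12 hours at 37 degrees C. Caspase-3/7 activity was then read by DEVD-substrate luciferase luminescence after 15 min at room temperature.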

[8] = molecular target: Luciferin 4-monooxygenase (Photinus pyralis) (UniProt P08659); experiment: Firefly luciferase counterscreen qHTS: Assay Interference Panel against the NCATS CANVASS Library (AID 1347363); also: potency is read from the fitted curve at half-maximal effect
Chain of Luciferin 4-monooxygenase (Photinus pyralis) (P08659 whole entry, looked up): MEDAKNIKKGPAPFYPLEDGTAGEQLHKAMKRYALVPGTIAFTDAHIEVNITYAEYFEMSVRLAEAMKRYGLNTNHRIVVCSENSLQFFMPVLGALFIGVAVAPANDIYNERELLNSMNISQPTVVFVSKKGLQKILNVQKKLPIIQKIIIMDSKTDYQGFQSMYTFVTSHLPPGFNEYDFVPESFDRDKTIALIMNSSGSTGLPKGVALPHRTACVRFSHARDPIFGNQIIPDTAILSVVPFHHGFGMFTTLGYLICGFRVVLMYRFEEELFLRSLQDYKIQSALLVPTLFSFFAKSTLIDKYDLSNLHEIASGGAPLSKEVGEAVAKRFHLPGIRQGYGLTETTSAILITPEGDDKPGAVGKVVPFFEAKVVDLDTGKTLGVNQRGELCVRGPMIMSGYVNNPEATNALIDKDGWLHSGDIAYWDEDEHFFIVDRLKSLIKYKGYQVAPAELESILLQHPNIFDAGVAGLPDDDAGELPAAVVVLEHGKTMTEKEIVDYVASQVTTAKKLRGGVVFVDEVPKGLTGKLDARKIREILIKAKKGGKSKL
Method in brief: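 Purified P. pyralis luciferase (0.04 ug/mL, 4x reagent) added to Tris-acetate buffer with 0.013 mM D-luciferin, 0.013 mM ATP and 13.3 mM Mg-acetate; compounds preincubated 15 min, then luminescence read after 5 min, RT.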

[9] = KB-3-1 Cancer Cell Toxicity qHTS against the NCATS CANVASS Library (AID 1347366); also: nearly all actives have a fitted effect of over 75% in size; also: potency is read from the fitted curve at half-maximal effect
Method in brief: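 KB-3-1 cells (500/well) in DMEM with 10% FBS were exposed to compounds for 72 h at 37C. Viability was read by CellTiter-Glo luminescence.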

[10] = qHTS for ATAD5 Agonist screened against the NCATS CANVASS Library (AID 1347367);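 also: luciferase reporter driven by ATAD5 which rises upon DNA damage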
Method in brief: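 Luciferase reporter under ATAD5 control, stably integrated in HEK293T cells (2000/well). Compounds (11 points) incubated 16 h at 37C; viability read first by CellTiter-Fluor, then luminescence reporting ATAD5 activation. MMS positive control.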

[11] = MCF7 Cancer Cell Toxicity qHTS against the NCATS CANVASS Library (AID 1347369); also: potency is read from the fitted curve at half-maximal effect
Method in brief: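 MCF7 cells (500/well) were exposed 72 h at 37 °C to compounds in an 11-point series. Viability was read as ATP content by CellTiterGlo luminescence.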

[12] = qHTS for ATAD5 Antagonist screened against the NCATS CANVASS Library (AID 1347370); also: nearly all actives have a fitted effect of over 65% in size; also: potency is read from the fitted curve at half-maximal effect
Method in brief: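 Compounds (11-point) co-dosed with 10 µM 5-FUrd for 16 h at 37 °C onto HEK293T-ATAD5 luciferase reporter cells. Viability measured by CellTiter-Fluor fluorescence, then ATAD5 reporter signal by luminescence.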

[13] = J3T Cancer Cell Toxicity qHTS against the NCATS CANVASS Library (AID 1347371); also: potency is read from the fitted curve at half-maximal effect
Method in brief: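 Luminescence from CellTiterGlo, reporting cellular ATP, serves as the viability measure after 72 hr compound treatment of J3T canine glioma cells seeded at 500 cells/well.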

[14] = 10-beta competent E. coli microbial cell viability qHTS against the NCATS CANVASS Library (AID 1347376); also: series mostly up to about 46 µM
Method in brief: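 Bacterial suspension diluted to 0.2 OD was dosed with compounds, 11-point series, then held overnight at 37C. BacTiter-Glo reagent was added, and after 20 min at room temperature ATP-dependent luminescence was measured.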

[15] = Inflammasome Signaling qHTS Counterscreen: IL-1-beta AlphaLISA counterscreen against the NCATS CANVASS Library (AID 1347381);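 also: cell-free check with purified IL-1β in medium and no THP-1 cells; series mostly up to about 57 µM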
Method in brief: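 Purified IL-1-beta (4 pg/well) + compound, 11-pt conc. series; acceptor beads 6 ug/mL + biotin-Ab 0.6 nM final, 1 h RT; SA-donor 24 ug/ml final, 30 min dark RT; read ex 680/em 615.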

[16] = Vero-766 cells viability qHTS against the NCATS CANVASS Library: Counterscreen for Zika virus inhibition assay (AID 1347394); also: nearly all actives have a fitted effect of over 60% in size; also: potency is read from the fitted curve at half-maximal effect
Method in brief: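 Vero 766 cells (1000/well), without Zika virus, were exposed to compounds for 72 h at 37C. Viability was measured by CellTiter Glo luminescence. Media-only wells served as 100% inhibition.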

[17] = U-118MG Cancer Cell Toxicity qHTS against the NCATS CANVASS Library (AID 1347351); also: potency is read from the fitted curve at half-maximal effect
Method in brief: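 Following a 4 h pre-incubation of 1000 seeded cells, compounds were pinned in an 11-pnt dilution series and left for 72 h; viability then came from CellTiter-Glo.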

[18] = qHTS for Inflammasome Signaling Inhibitors: IL-1-beta AlphaLISA screen against the NCATS CANVASS Library (AID 1347379);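 also: human THP-1 cells primed with LPS then triggered with ATP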
Method in brief: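 Secreted IL-1B from human THP-1 cells quantified by AlphaLISA 16 hr after compound addition (final up to 57.5 uM). A 1 hr compound pretreatment preceded inflammasome activation with 250 ng/mL LPS plus 1.25 mM ATP (final).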

[19] = Viability qHTS for inhibitors of the SERCaMP assay screened against the NCATS CANVASS Library (AID 1347400); also: nearly all actives have a fitted effect of over 70% in size; also: potency is read from the fitted curve at half-maximal effect
Method in brief: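 Seed SH-SY5Y-GLuc SERCaMP MJH297 cells at 1000 per well, incubate 4 h, add compounds across an 11-point range, incubate 48 h at 37C, then add CellTiter-Glo and read luminescence.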

[20] = molecular target: Nuclear receptor subfamily 1 group I member 3 (Homo sapiens) (UniProt Q14994); experiment: qHTS for Constitutive Androstane Receptor (CAR) Agonist screened against the NCATS CANVASS Library (AID 1347373);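 also: every well also contained 1.5 µM PK11195 alongside the test compound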
Chain of Nuclear receptor subfamily 1 group I member 3 (Homo sapiens) (Q14994 whole entry, looked up): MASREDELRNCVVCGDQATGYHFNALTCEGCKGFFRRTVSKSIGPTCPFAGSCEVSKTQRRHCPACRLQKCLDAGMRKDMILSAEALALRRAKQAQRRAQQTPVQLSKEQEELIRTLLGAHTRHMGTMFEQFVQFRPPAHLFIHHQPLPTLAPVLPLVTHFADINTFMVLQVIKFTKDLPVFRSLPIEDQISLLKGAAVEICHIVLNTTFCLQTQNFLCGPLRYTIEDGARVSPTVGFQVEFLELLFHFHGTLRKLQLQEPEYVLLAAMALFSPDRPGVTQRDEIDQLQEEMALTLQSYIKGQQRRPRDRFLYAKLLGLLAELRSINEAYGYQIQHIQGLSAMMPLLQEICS
Method in brief: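 Cells were plated and allowed to attach for 4hr, then dosed with compound in an 11-point series alongside 1.5uM PK11195. After 24hr at 37C, viability was measured fluorometrically and CAR-driven CYP2B6 reporter luminescence was recorded.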

Structure (SMILES) | Potency [1] | Potency [2] | Potency [3] | outcome [4] | Potency [5] | Potency [6] | Potency [7] | Potency [8] | Potency [9] | Potency [10] | Potency [11] | Potency [12] | Potency [13] | outcome [14] | outcome [15] | Potency [16] | Potency [17] | Potency [18] | Potency [19] | outcome [20]
COc1ccc(/C=C2\COc3cc(O)ccc3C2=O)cc1 | 22 µM (active) | inactive | inactive | inactive | inactive | inactive | inactive | 0.485 µM (active) | inactive | inactive | inactive | inactive | inactive | inactive | inactive | inactive | – | – | – | –
CC1(C)C=Cc2c(ccc3c2OC[C@@H](c2ccc(O)cc2O)C3)O1 | 44 µM (active) | inactive | inactive | inactive | inactive | inactive | inactive | – | inactive | inactive | inactive | inactive | inactive | inactive | inactive | inactive | inactive | inactive | inactive | –
C=C(C)CC[C@H](Cc1c(O)cc(O)c2c1O[C@H](c1ccc(O)cc1O)CC2=O)C(=C)C | 19.6 µM (active) | inactive | inactive | inactive | inactive | inactive | inactive | inactive | inactive | inactive | inactive | inactive | inactive | inactive | inactive | 23.4 µM (active) | inactive | inactive | inactive | inactive
Oc1ccc([C@H]2Oc3ccc(/C=C/c4cc(O)cc(O)c4)cc3C2c2cc(O)cc(O)c2)cc1 (stereo partly drawn) | 24.7 µM (active) | inactive | inactive | inactive | inactive | inactive | inactive | inactive | inactive | inactive | inactive | inactive | inactive | inactive | inactive | – | inactive | – | inactive | inactive
Oc1ccc(/C=C2/c3cc(O)cc(O)c3C(c3ccc(O)cc3)[C@H]2c2cc(O)cc(O)c2)cc1 (stereo partly drawn) | 27.7 µM (active) | inactive | inactive | inactive | inactive | inactive | inactive | inactive | – | inactive | inactive | inactive | inactive | inactive | inactive | inactive | inactive | inactive | inactive | inactive
C=C(C)C(=O)O[C@H]1C[C@H](C)[C@@H](OC(C)=O)CC[C@@]2(C)O[C@@H]2[C@H]2OC(=O)C(COC(C)=O)=C12 | 31.1 µM (active) | 11.9 µM (active) | inactive | – | 9.35 µM (active) | – | 9.35 µM (active) | inactive | – | – | 23.4 µM (active) | 16.6 µM (active) | 6.62 µM (active) | inactive | inactive | – | – | 9.68 µM (active) | 9.57 µM (active) | inactive
C[C@]12CC[C@]3(C1)[C@H](CC2=O)CC(OC(=O)c1ccccc1)[C@H]1[C@@](CO)(C(=O)O)CCC[C@@]13C (stereo partly drawn) | 49.3 µM (active) | inactive | inactive | inactive | inactive | inactive | inactive | inactive | inactive | inactive | inactive | inactive | inactive | inactive | inactive | inactive | inactive | inactive | inactive | inactive
C=C[C@]1(C)CC[C@@H]([C@H](C)C(=O)OCC)O1 | 27.2 µM (active) | inactive | inactive | inactive | inactive | inactive | inactive | – | inactive | inactive | inactive | inactive | inactive | inactive | inactive | inactive | inactive | inactive | inactive | inactive
C/C=C/C(=O)[C@@H](C)C1=CC(=O)C2=C(O[C@@]34CC[C@H](O)C(C)(C)[C@@H]3CC[C@H](C)[C@@]4(C)C2)C1=O | 49.3 µM (active) | 3.75 µM (active) | – | – | – | – | 9.35 µM (active) | inactive | 20.9 µM (active) | inactive | 13.1 µM (active) | 7.41 µM (active) | 5.26 µM (active) | inactive | inactive | 18.6 µM (active) | – | 3.43 µM (active) | 13.5 µM (active) | inactive
CCC[C@@H](C)/C=C(\C)[C@H](O)[C@H](C)/C=C/CC[C@@H](O)[C@H](C)[C@H](O)[C@H](C)[C@H](O)[C@H](C)[C@H]1O[C@H]([C@H](C)C(=O)O)CC[C@@H]1C | 6.21 µM (active) | 4.73 µM (active) | 5.94 µM (active) | inactive | inactive | inactive | inactive | inactive | 11.8 µM (active) | inactive | 16.5 µM (active) | – | inactive | inactive | inactive | 9.33 µM (active) | 16.8 µM (active) | – | 27 µM (active) | inactive
C[C@@H]1C(=O)[C@]23CC[C@H]1C[C@]21O[C@H]2C(C)(C)C=CC(=O)[C@]23COC1=O | inactive | inactive | inactive | inactive | inactive | inactive | inactive | inactive | inactive | inactive | inactive | inactive | inactive | inactive | inactive | inactive | inactive | inactive | inactive | inactive
CC1=CC2=C[C@H](C)C[C@@]23OC(=C(C)C3=O)CC(C)(C)/C=C/C1=O | 55.3 µM (active) | 0.668 µM (active) | – | inactive | – | – | 0.935 µM (active) | inactive | 2.64 µM (active) | inactive | 1.65 µM (active) | 0.933 µM (active) | 0.935 µM (active) | inactive | inactive | – | 0.749 µM (active) | 1.09 µM (active) | 1.52 µM (active) | inactive
